# Data reported in PubChem BioAssay (EPA / NIEHS).
# Results filed as inconclusive are left out. Some structures have more than one record in an assay (separate samples or runs), and their calls can disagree. The source made the active and inactive calls. Rule for the calls: active = hit-call score of the fitted dose curve at least 0.9, where 1 is the maximum; inconclusive = response in the unintended direction; inactive = score below 0.9.
# Key:
# [1] = target: human Ephrin type-A Receptor 1 (EphA1), EPHA1 (gene 2041) (UniProt P21709); test: NVS_ENZ_hEphA1: NovaScreen (NVS) Enzymatic Assay for human Ephrin type-A Receptor 1 (EphA1) (AID 2283158);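 note: activity is signal loss versus DMSO meaning EphA1 kinase inhibition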
# How it was run: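 Recombinant kinase, fluorescent substrate, mobility-shift separation, fluorescence read at 1 h. Single-point duplicates at 25 uM; hits (e.g., ≥30% inhibition) run singleton concentration-response, max 50 uM. DMSO = negative control/baseline.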
# [2] = target: human Phosphodiesterase 10 (PDE10), PDE10A (gene 10846) (UniProt Q9Y233); test: NVS_ENZ_hPDE10: NovaScreen (NVS) Enzymatic Assay for human Phosphodiesterase 10 (PDE10) (AID 2283195)
# How it was run: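 PDE10A, cell-free; 1 h incubation; fluorescence intensity + electrophoretic mobility shift separating substrate/product; DMSO = baseline; 25 uM duplicate primary, CRC up to 50 uM.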
# [3] = target: human Phosphoinositide 3-kinase alpha (PI3Ka), PIK3CA (gene 5290) (UniProt P42336); test: NVS_ENZ_hPI3Ka: NovaScreen (NVS) Enzymatic Assay for human Phosphoinositide 3-kinase alpha (PI3Ka) (AID 2283196)
# How it was run: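 Enzyme activity as fluorescence after mobility-shift separation of substrate and product, 1 h reaction, recombinant human PI3Kα; concentration-response to 50 uM max for chemicals passing a 25 uM duplicate screen.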
# [4] = target: Glycogen synthase kinase-3 beta (Homo sapiens) (UniProt P49841); test: NVS_ENZ_hGSK3b: NovaScreen (NVS) Enzymatic Assay for human Glycogen Synthase Kinase-3 beta (GSK3b) (AID 2283165)
# How it was run: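 Recombinant enzyme with specific fluorescent substrate, 1 h, product separated by electrophoretic mobility shift. Primary duplicate screen at 25 uM; actives (e.g. 30% inhibition) followed in singleton concentration-response to 50 uM. Signal loss fitted versus DMSO.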
# [5] = target: Collagenase 3 (Homo sapiens) (UniProt P45452); test: NVS_ENZ_hMMP13: NovaScreen (NVS) Enzymatic Assay for human Matrix Metalloproteinase-13 (MMP13) (AID 2283182)
# How it was run: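 Recombinant MMP13 cleaving fluorescent substrate, cell-free, measured 1 h after dosing. Primary duplicate screen at 25 uM; actives tested in concentration-response up to 50 uM; loss of signal relative to DMSO.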
# [6] = target: human Matrix Metalloproteinase-2 (MMP2), MMP2 (gene 4313) (UniProt P08253); test: NVS_ENZ_hMMP2: NovaScreen (NVS) Enzymatic Assay for human Matrix Metalloproteinase-2 (MMP2) (AID 2283184)
# How it was run: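 Cell-free recombinant MMP2 activity with a fluorescent substrate, read 1 h after dosing. Primary screen in duplicate at 25 uM; actives then run in concentration series; loss of signal fitted versus DMSO.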
# [7] = target: human Matrix Metalloproteinase-9 (MMP9), MMP9 (gene 4318) (UniProt P14780); test: NVS_ENZ_hMMP9: NovaScreen (NVS) Enzymatic Assay for human Matrix Metalloproteinase-9 (MMP9) (AID 2283190);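 note: cell-free recombinant MMP9 protease activity read by fluorescent substrate signal; active means inhibition seen as loss of fluorescence signal versus DMSO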
# How it was run: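 Cell-free fluorescence-intensity enzyme activity assay using extracted protein, read 1 h after dosing. Loss of signal versus DMSO baseline indicates inhibition; primary screen in duplicate at 25 uM, actives followed up in concentration series.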
# [8] = target: Protein deacetylase HDAC6 (Homo sapiens) (UniProt Q9UBN7); test: NVS_ENZ_hHDAC6: NovaScreen (NVS) Enzymatic Assay for human Histone Deacetylase 6 (HDAC6) (AID 2283164)
# How it was run: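 Recombinant human HDAC6 with fluorescent substrate, 1 h; product separated from substrate by electrophoretic mobility shift. Primary screen in duplicate at 25 uM; actives retested singly in concentration-response up to 50 uM, fitted relative to DMSO.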
# [9] = target: human p21 Activated Kinase 4 (PAK4), PAK4 (gene 10298) (UniProt O96013); test: NVS_ENZ_hPAK4: NovaScreen (NVS) Enzymatic Assay for human p21 Activated Kinase 4 (PAK4) (AID 2283189)
# How it was run: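 Cell-free recombinant human PAK4 activity assay; fluorescent substrate and product separated by electrophoretic mobility shift, read 1 h after dosing. Initially tested in duplicate at 25 uM, relative to DMSO baseline.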
# [10] = target: human FYN Proto-Oncogene, Src family Tyrosine Kinase (Fyn), FYN (gene 2534) (UniProt P06241); test: NVS_ENZ_hFyn: NovaScreen (NVS) Enzymatic Assay for human FYN Proto-Oncogene, Src family Tyrosine Kinase (Fyn) (AID 2283161)
# How it was run: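 Recombinant enzyme with fluorescent substrate, product separated by electrophoretic mobility shift; read 1 h after dosing. Duplicate 25 uM single-point screen, actives retested in concentration series; loss of signal vs DMSO.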
# [11] = target: Histone deacetylase 3 (Homo sapiens) (UniProt O15379); test: NVS_ENZ_hHDAC3: NovaScreen (NVS) Enzymatic Assay for human Histone Deacetylase 3 (HDAC3) (AID 2283163)
# How it was run: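 Recombinant human HDAC3 with fluorescent substrate, 1 h after dosing; product separated from substrate by electrophoretic mobility shift and read by fluorescence. Primary screen at 25 uM in duplicate; actives (e.g. ≥30% inhibition) retested in concentration-response up to 50 uM.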
# [12] = target: human Phosphodiesterase 5 (PDE5), PDE5A (gene 8654) (UniProt O76074); test: NVS_ENZ_hPDE5: NovaScreen (NVS) Enzymatic Assay for human Phosphodiesterase 5 (PDE5) (AID 2283194)
# How it was run: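 Recombinant human PDE5 with specific substrate, read 1 h after dosing by fluorescence with electrophoretic mobility-shift separation of substrate and product. Initial single-concentration duplicate screen at 25 uM, actives followed in concentration series; loss of activity versus DMSO.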
# [13] = target: human Fibroblast Growth Factor Receptor 1 (FGFR1), FGFR1 (gene 2260) (UniProt P11362); test: NVS_ENZ_hFGFR1: NovaScreen (NVS) Enzymatic Assay for human Fibroblast Growth Factor Receptor 1 (FGFR1) (AID 2283159);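 note: hits lower the signal so potencies describe inhibitors of the kinase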
# How it was run: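 Cell-free recombinant kinase with fluorescent substrate, product separated by electrophoretic mobility shift; read 1 hour after dosing, loss of signal relative to DMSO. Initial screen in duplicate at 25 uM, actives followed in concentration series.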
# [14] = target: human Matrix Metalloproteinase-1 (MMP1), MMP1 (gene 4312) (UniProt P03956); test: NVS_ENZ_hMMP1: NovaScreen (NVS) Enzymatic Assay for human Matrix Metalloproteinase-1 (MMP1) (AID 2283181)
# How it was run: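 Human MMP1 enzyme activity measured by fluorescence 1 h after dosing, cell-free, with a specific substrate. Screened in duplicate at 25 uM; hits (e.g. 30% inhibition) run in concentration-response up to 50 uM; loss of signal versus DMSO.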
# Sequence of Glycogen synthase kinase-3 beta (Homo sapiens) (P49841 whole entry, looked up): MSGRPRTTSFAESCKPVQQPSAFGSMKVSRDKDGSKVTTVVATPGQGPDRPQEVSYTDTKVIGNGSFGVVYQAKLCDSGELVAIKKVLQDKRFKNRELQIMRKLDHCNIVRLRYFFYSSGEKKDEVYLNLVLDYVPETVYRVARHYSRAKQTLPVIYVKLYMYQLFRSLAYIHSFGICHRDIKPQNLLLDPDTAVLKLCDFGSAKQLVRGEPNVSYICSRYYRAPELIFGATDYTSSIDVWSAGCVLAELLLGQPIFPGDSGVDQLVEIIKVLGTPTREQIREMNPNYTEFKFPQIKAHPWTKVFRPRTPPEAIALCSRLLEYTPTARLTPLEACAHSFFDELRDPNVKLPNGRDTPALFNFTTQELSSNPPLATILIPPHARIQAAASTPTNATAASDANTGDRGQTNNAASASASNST
# Sequence of human Ephrin type-A Receptor 1 (EphA1), EPHA1 (gene 2041) (P21709 whole entry, looked up): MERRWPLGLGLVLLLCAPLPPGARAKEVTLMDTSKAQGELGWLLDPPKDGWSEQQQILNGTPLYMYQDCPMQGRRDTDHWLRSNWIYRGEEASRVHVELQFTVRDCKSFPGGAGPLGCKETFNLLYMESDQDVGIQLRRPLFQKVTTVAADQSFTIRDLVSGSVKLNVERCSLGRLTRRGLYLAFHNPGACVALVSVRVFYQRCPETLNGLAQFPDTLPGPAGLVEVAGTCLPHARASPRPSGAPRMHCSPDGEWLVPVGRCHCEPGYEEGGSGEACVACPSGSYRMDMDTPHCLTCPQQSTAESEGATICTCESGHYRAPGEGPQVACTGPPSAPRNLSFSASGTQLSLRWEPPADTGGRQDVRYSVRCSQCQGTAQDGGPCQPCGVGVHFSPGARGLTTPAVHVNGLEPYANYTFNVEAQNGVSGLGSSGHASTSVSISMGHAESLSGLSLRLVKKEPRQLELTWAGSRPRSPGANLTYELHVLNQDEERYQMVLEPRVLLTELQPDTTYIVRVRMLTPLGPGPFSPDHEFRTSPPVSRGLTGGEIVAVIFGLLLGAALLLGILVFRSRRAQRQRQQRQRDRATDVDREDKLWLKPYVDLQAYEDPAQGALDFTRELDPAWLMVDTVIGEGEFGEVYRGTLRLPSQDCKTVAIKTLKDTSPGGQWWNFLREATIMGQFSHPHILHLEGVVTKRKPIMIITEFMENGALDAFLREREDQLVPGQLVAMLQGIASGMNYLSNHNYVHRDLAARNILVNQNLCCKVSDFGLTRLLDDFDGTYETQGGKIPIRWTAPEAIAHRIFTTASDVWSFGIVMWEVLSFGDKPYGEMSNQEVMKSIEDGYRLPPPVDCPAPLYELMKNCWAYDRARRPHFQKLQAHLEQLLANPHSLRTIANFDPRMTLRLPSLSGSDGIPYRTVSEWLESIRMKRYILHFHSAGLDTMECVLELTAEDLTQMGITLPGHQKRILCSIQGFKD
# Sequence of human Matrix Metalloproteinase-9 (MMP9), MMP9 (gene 4318) (P14780 whole entry, looked up): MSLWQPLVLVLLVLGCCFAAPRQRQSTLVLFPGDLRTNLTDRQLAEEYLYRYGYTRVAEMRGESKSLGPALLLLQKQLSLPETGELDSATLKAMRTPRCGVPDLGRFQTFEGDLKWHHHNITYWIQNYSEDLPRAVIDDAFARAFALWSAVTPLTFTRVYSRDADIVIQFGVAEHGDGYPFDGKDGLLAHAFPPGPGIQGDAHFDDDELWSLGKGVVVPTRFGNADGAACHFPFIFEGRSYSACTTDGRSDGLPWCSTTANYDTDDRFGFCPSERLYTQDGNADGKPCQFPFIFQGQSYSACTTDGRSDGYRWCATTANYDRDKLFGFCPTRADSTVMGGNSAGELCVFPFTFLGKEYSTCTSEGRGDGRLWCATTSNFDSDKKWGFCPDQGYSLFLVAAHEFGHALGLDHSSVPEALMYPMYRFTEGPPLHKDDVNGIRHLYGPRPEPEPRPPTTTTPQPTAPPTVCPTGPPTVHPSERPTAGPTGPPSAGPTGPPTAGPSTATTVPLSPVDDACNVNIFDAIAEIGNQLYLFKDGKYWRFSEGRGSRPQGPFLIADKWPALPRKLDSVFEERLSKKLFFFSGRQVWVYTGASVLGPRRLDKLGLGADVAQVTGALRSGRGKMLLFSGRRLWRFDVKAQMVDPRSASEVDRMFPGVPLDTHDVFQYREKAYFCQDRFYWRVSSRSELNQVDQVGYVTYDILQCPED
# Sequence of human Phosphoinositide 3-kinase alpha (PI3Ka), PIK3CA (gene 5290) (P42336 whole entry, looked up): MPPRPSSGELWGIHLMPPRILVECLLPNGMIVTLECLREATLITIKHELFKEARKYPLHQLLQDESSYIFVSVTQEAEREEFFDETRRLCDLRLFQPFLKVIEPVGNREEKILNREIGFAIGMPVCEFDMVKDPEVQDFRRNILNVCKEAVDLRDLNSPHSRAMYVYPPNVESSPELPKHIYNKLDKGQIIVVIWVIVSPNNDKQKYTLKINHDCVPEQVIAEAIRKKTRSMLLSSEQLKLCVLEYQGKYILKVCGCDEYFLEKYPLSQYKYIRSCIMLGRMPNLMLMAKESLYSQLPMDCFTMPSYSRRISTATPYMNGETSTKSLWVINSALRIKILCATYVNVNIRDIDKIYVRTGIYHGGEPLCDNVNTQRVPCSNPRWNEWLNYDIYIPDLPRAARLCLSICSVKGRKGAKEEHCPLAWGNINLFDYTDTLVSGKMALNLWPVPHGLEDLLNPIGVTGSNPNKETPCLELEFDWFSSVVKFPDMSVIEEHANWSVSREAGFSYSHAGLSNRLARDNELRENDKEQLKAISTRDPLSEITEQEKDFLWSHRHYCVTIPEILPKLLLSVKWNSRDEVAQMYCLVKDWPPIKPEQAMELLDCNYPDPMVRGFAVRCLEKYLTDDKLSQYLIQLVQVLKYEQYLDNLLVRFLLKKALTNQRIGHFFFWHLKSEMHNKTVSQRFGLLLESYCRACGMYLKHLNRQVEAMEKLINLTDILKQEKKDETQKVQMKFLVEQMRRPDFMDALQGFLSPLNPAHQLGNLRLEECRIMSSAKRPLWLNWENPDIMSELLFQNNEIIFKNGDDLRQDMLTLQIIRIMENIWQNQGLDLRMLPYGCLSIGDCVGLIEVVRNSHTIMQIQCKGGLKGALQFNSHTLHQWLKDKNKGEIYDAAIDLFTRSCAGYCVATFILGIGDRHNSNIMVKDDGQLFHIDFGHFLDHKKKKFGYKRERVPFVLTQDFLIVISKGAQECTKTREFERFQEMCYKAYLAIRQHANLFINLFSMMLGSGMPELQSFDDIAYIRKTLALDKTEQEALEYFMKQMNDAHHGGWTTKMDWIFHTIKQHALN
# Sequence of Protein deacetylase HDAC6 (Homo sapiens) (Q9UBN7 whole entry, looked up): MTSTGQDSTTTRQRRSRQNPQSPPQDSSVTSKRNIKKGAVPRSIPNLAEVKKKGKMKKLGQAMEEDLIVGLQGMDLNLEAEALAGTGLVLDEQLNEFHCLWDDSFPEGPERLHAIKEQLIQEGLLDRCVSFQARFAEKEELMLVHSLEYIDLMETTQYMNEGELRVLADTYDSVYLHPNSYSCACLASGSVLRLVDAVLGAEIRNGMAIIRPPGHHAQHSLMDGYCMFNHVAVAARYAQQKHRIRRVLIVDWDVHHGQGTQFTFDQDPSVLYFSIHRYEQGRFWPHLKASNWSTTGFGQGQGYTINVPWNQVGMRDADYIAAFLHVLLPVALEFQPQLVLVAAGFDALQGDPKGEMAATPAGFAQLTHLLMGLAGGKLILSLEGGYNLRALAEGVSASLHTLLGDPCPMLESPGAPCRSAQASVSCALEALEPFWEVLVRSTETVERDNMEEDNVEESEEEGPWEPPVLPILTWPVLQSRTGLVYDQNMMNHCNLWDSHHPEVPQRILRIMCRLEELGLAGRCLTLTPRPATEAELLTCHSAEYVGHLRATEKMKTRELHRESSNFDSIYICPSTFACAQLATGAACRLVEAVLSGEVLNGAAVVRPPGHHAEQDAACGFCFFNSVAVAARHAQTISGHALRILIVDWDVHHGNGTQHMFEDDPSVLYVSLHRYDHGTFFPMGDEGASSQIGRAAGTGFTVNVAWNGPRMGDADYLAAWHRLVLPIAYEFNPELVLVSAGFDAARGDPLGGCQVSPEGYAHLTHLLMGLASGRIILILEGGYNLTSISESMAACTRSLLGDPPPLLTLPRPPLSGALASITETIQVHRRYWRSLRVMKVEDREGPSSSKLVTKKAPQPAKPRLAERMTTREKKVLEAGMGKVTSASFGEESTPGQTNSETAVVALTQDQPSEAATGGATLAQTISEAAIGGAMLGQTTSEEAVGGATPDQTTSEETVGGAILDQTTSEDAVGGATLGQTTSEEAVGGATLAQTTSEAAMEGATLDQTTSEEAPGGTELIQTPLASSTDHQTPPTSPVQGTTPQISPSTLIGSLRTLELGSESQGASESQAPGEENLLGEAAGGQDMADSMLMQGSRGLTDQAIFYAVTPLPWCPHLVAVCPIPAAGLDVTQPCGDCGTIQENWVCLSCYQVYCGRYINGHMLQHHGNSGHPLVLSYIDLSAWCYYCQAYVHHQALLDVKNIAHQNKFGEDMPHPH
# Sequence of Histone deacetylase 3 (Homo sapiens) (O15379 whole entry, looked up): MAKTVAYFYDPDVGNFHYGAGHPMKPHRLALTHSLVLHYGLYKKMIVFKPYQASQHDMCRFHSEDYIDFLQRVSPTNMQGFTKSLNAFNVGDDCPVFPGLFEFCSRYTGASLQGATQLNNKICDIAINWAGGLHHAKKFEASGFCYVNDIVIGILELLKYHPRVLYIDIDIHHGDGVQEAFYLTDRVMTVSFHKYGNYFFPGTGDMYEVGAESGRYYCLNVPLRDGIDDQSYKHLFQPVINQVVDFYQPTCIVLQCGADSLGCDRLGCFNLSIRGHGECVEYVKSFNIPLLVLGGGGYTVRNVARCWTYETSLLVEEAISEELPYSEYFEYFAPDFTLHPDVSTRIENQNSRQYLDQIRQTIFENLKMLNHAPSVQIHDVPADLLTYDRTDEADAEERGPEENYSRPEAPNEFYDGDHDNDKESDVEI
compound,measurement,setting,value
CC(Br)C(=O)O (centres undefined),outcome,[1],inactive
same,outcome,[2],inactive
C(=NC1CCCCC1)=NC1CCCCC1,outcome,[1],inactive
same,outcome,[3],inactive
CCCCCCCCc1ccc(O)cc1,outcome,[4],inactive
COc1cc(-c2ccc(N)c(OC)c2)ccc1N,outcome,[4],inactive
same,AC50,[5],17.9 µM (active)
same,AC50,[6],7.86 µM (active)
same,AC50,[7],15.7 µM (active)
same,outcome,[7],inactive
C[C@]12CCC(=O)C[C@@H]1CC[C@@H]1[C@@H]2CC[C@]2(C)[C@@H](O)CC[C@@H]12,outcome,[8],inactive
same,outcome,[9],inactive
NC(=O)O,outcome,[10],inactive
COc1cc2c(cc1OC)[C@@]13CCN4CC5=CCO[C@H]6CC(=O)N2[C@H]1[C@H]6[C@H]5C[C@H]43,outcome,[1],inactive
Nc1ccc(-c2ccc(N)c(Cl)c2)cc1Cl,AC50,[1],1.28 µM (active)
same,AC50,[7],0.597 µM (active)
same,outcome,[3],inactive
O=[N+]([O-])c1ccc(O)c([N+](=O)[O-])c1,outcome,[11],inactive
COP(=S)(OC)Oc1c(Cl)cc(C)cc1Cl,outcome,[1],inactive
same,outcome,[3],inactive
Cc1ccccc1N,outcome,[4],inactive
same,outcome,[3],inactive
CCCCCCCCC(=O)NCc1ccc(O)c(OC)c1,outcome,[1],inactive
CC(C)(C)CC(C)(C)c1ccc(O)cc1,outcome,[4],inactive
same,outcome,[12],inactive
CC(C)(OO)c1ccccc1,outcome,[4],inactive
same,outcome,[9],inactive
CCc1ccccc1N,outcome,[1],inactive
COc1cccc(C=O)c1,outcome,[1],inactive
same,outcome,[2],inactive
NC(=S)Nc1ccccc1,AC50,[1],41.6 µM (active)
same,AC50,[7],29.4 µM (active)
CC(=O)[O][Hg][c]1ccccc1,AC50,[13],33.4 µM (active)
same,AC50,[11],9.74 µM (active)
same,AC50,[8],2.32 µM (active)
same,AC50,[14],6.38 µM (active)
same,outcome,[12],inactive
Nc1cccc(Cl)c1,outcome,[1],inactive
same,AC50,[7],0.226 µM (active)
